# Laboratory results from PubChem BioAssay (NCATS).
# Several values for one entry are separate records, joined by “and”; a condition that tells them apart may be missing. Equal entries are not always repeated. Records with an inconclusive call do not appear. Entries that show only a call come without a potency. Activity calls are given as the source filed them. Unless noted, calls come from the whole dose curve; as a rule, active = well fitted curve in the direction sought with a large enough effect; inconclusive = small, poorly fitted or top-dose-only effect, or another doubt; inactive = no such curve, though single readings can be large; an effect the other way counts as inactive or inconclusive.
# How the values were obtained:
# [1] = AP1 Signaling Pathway (AID 357; active = well fitted curve in either direction with a large enough effect, not every such curve was filed as active;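 note: ME-180 reporter cells stimulated with EGF at its EC50 level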)
# In short: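 AP-1-bla ME-180 cells, Opti-MEM + 0.5% dialyzed FBS, plated overnight 37 °C. Cpd titration + EC50 EGF, 5 h 37 °C. CCF4 2.5 h RT; ex 405, em 460/530 ratio → %activity, AC50.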
# [2] = target: Cytochrome P450 1A2 (Homo sapiens) (UniProt P05177); test: p450-cyp1a2 (AID 410; calls by dose curve)
# In short: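 O-Demethylation of luciferin 6' methyl ether by human CYP1A2 is monitored as luciferase luminescence. Substrate sits at Km (100uM); enzyme is 20nM. Values are scaled to 57 uM furafylline as maximal inhibition.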
# [3] = NFAT Signaling Pathway (AID 444; active = well fitted curve in either direction with a large enough effect, not every such curve was filed as active;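 note: carbachol stimulus at about its EC50 of 1 µM final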); conditions: Jurkat NFAT-bla M1, carbachol, beta-lactamase ratio, 5 h; at 17.2 µM (top of the series)
# In short: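 Jurkat cells with NFAT-driven β-lactamase reporter and co-expressed M1 receptor, stimulated with carbachol (final 1 uM, ~EC50), compound titration, 5 h at 37 °C. CCF4 loaded 1 h at RT; 460/530 nm ratio gave %activity and AC50.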
# [4] = Stat Signaling Pathway (AID 446; active = well fitted curve in either direction with a large enough effect, not every such curve was filed as active;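 note: ME-180 cervical cancer cells given 40 pM IL-6 alongside compound; SIE-controlled beta-lactamase reporter measured as 460/530 nm FRET emission ratio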)
# In short: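 FRET read-out (405 nm excitation, 460/530 nm emission) of a beta-lactamase reporter under a STAT-inducible element in ME-180 cervical carcinoma cells. Cells with compound receive 40 pM IL-6 for 5 h. Values are normalised to AC90 stimulation and AC90 JAK-inhibitor controls.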
# [5] = target: Glucocorticoid receptor (Homo sapiens) (UniProt P04150); test: GR-GFP Redistribution (AID 450;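 active = compounds whose dose series gives a full or clear partial fitted curve of increased nuclear translocation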; note: potency is the fitted concentration of half-maximal effect); conditions: U2OS GR-GFP nuclear translocation, laser cytometry, 2 h
# [6] = target: Glucocorticoid receptor (Homo sapiens) (UniProt P04150); test: GR-EFC Redistribution (AID 451; calls by dose curve; note: potency is the fitted concentration of half-maximal effect); conditions: CHO-K1 GR-EFC translocation, beta-gal luminescence, 2 h
# In short: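 CHO-K1 cells expressing nuclear EA and GR-ED fragments of b-gal; compounds titrated up to 46 uM final, 2 h at 37 C. GR nuclear translocation read as complemented b-gal luminescence after 1 h RT detection.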
# [7] = target: Mitogen-activated protein kinase 10 (Mus musculus) (UniProt Q61831); test: JNK3 AlphaScreen Assay (AID 530; active = well fitted curve in either direction with a large enough effect, not every such curve was filed as active;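 note: kinase came from lysate of stimulated human HepG2 cells; signal reports phosphorylation of biotinylated GST-cJun 1-79 at Ser73 with 10 µM ATP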)
# In short: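 Activity was read by AlphaScreen after JNK3-containing HepG2 lysate (cytokine pre-activated) phosphorylated biotinylated GST-cJun with 10 uM ATP at room temperature. Phospho-Ser73 cJun antibody with Protein-A acceptor beads provided detection.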
# [8] = target: 3',5'-cyclic-AMP phosphodiesterase 4B (Homo sapiens) (UniProt Q07343); test: qHTS Assay for Inhibitors of PDE-IV (AID 607; active = well fitted activation curve with a large enough effect in the main read-out, with a control signal flat, not every such curve was filed as active)
# In short: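 Cell-based read-out of cAMP via a modified cyclic nucleotide-gated channel and membrane potential dye (535/590 nm) in HEK293 cells expressing PDE4 endogenously. Compounds tested up to 22.9 uM final; 100 uM RO 20-1724 reference.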
# [9] = target: Cytochrome P450 2C9 (Homo sapiens) (UniProt P11712); test: qHTS Assay for Inhibitors and Substrates of Cytochrome P450 2C9 (AID 883); note: nearly all actives have a fitted effect of over 60% in size
# In short: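 Signal: luciferase luminescence reporting luciferin produced by CYP2C9. Conditions: 10nM enzyme, Luciferin-H 100uM at KM, 25mM KPO4, 37C, 60 min NADPH-driven reaction. Reference: 57uM sulphaphenazole as 100% inhibition.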
# [10] = target: Cytochrome P450 3A4 (Homo sapiens) (UniProt P08684); test: qHTS Assay for Inhibitors and Substrates of Cytochrome P450 3A4 (AID 884); note: nearly all actives have a fitted effect of over 50% in size
# In short: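 Luminescent readout of luciferin produced by CYP3A4 (20 nM) dealkylation of Luciferin-PPXE, 25 uM (its KM). NADPH-driven reaction ran 60 min at RT after 10 min compound preincubation; data scaled to 57 uM ketoconazole as 100% inhibition.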
# [11] = target: Cytochrome P450 2D6 (Homo sapiens) (UniProt P10635); test: qHTS Assay for Inhibitors and Substrates of Cytochrome P450 2D6 (AID 891);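 note: luciferin methyl ether substrate demethylated by CYP2D6 with NADPH regeneration; nearly all actives have a fitted effect of over 60% in size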
# In short: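 Luminescent read-out of luciferin formed by 5 nM human CYP2D6 demethylating 30 uM Luciferin-ME EGE (Km level) over 60 min at room temperature after NADPH regeneration addition. Data normalized to full inhibition by 1.43 uM quinidine.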
# [12] = target: Cytochrome P450 2C19 (Homo sapiens) (UniProt P33261); test: qHTS Assay for Inhibitors and Substrates of Cytochrome P450 2C19 (AID 899); note: nearly all actives have a fitted effect of over 60% in size
# In short: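 Signal comes from luciferase acting on luciferin released by CYP2C19-mediated hydroxylation of Luciferin-H EGE, 10uM (KM). Assay mix: 5nM enzyme, 50mM KPO4; 60 min at 37C with NADPH regeneration. Data normalized against 57uM ketoconazole.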
# [13] = qHTS Assay for Lipid Storage Modulators (AID 1519; calls by dose curve); conditions: Drosophila S3 cells, BODIPY lipid droplet/cell ratio, laser cytometry, cells loaded with oleic acid
# In short: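 Cells seeded at 5,000 per well were treated with compounds over a concentration series and loaded with oleic acid (400 uM, as added). Lipid droplet fluorescence (488 nm excitation, 500-530 nm channel) was read by laser-scanning cytometry and normalized to 20 uM Triacsin C.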
# [14] = target: Ubiquitin carboxyl-terminal hydrolase 1 (Homo sapiens) (UniProt O94782); test: Inhibitors of USP1/UAF1: Pilot qHTS (AID 504865);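 note: rhodamine fluorescence freed from ubiquitin-rhodamine substrate followed over time; top concentration of the series differs between compounds; nearly all actives have a fitted effect of over 35% in size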
# In short: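 Kinetic fluorescence assay: 1nM USP1/UAF1, 15 min compound preincubation, then 150nM Ub-Rho; 480/540 nm.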
# [15] = target: DNA dC->dU-editing enzyme APOBEC-3G (Homo sapiens) (UniProt Q9HC16); test: qHTS for inhibitors of Vif-A3G interactions: Validation (AID 588379)
# In short: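 Yellow fluorescence (Ex 488, Em 500-530) of Vif-coexpressing HeLa A3G-eYFP cells, scanned by Acumen cytometer, reports blocked A3G degradation. Cells plated at 700/well overnight at 37 deg C before compound addition, then a further overnight compound incubation at 37 deg C.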
# [16] = P-glycoprotein substrates identified in KB-3-1 adenocarcinoma cell line, qHTS therapeutic library screen (AID 1346986); note: nearly all actives have a fitted effect of over 60% in size
# In short: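 In 1536-well format, 500 cells/well received pinned compound titrations and were incubated 72 h, 5% CO2. Viability was read by CellTiter-Glo; cytotoxic if AC50 < 10 uM and efficacy >50%.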
# [17] = P-glycoprotein substrates identified in KB-8-5-11 adenocarcinoma cell line, qHTS therapeutic library screen (AID 1346987); note: nearly all actives have a fitted effect of over 65% in size; note: potency is the fitted concentration of half-maximal effect
# In short: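 Luminescence from CellTiter-Glo, read 5 min after addition, quantified survival of KB-8-5-11 (P-gp-overexpressing) cells exposed to compounds for 72 h. AC50 was derived from concentration-response curves.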
# [18] = Primary qHTS for inhibitors of nuclear receptor binding SET domain protein 2 (NSD2) in an isogenic RCH-ACV NSD2 p.E1099K mutant (9B) (AID 1645876); note: nearly all actives have a fitted effect of over 70% in size
# [19] = Primary qHTS for inhibitors of nuclear receptor binding SET domain protein 2 (NSD2) in an RCH-ACV wild type WT cells (2C) (AID 1645877); note: nearly all actives have a fitted effect of over 70% in size
# [20] = target: Glutathione peroxidase 1 (Homo sapiens) (UniProt P07203); test: Primary qHTS Assay for Inhibitors of Recombinant Selenoprotein Glutathione Peroxidase 1 (GPX1) (AID 1845191); note: nearly all actives have a fitted effect of over 65% in size
# In short: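 GR-coupled readout: NADPH consumption tracked by fluorescence, ex 340/em 450 nm, at t=0 and after 15 min at RT. Final mix 10 nM GPX1, 1 mM GSH, 0.5 mM CHP, 0.5 mM NADPH, 100 nM GR, 0.01% BSA, following 30 min enzyme–compound preincubation.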
# [21] = qHTS assay for small molecule activators of the p53 signaling pathway (AID 651743; active = well fitted activation curve with a large enough effect in the signal ratio, not every such curve was filed as active; the % refers to the signal ratio); conditions: HCT-116 p53RE-bla, beta-lactamase FRET ratio, 16 h; activation: stronger effect = higher value
# In short: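 Following 16 hours of compound exposure at 37 C, HCT-116 cells bearing the p53RE-bla reporter were loaded with LiveBLAzer B/G FRET substrate for 2 hours at room temperature and fluorescence intensity was recorded.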
# [22] = qHTS assay for environmental chemicals that activate the Aryl hydrocarbon Receptor (AhR) signaling pathway (AID 651777); conditions: 1A2-DRE human hepatoma cells, luciferase, 24 h; activation: stronger effect = higher value; note: nearly all actives have a fitted effect of over 15% in size
# In short: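 1A2-DRE human hepatoma reporter line; 1,200 cells/well; cmpd or DMSO 24 h, 37 C/5% CO2; One-Glo 30 min RT; luciferase lum.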
# [23] = target: Peroxisome proliferator-activated receptor alpha (Homo sapiens) (UniProt Q07869); test: qHTS assay for small molecule agonists of the peroxisome proliferator-activated receptor alpha (PPARalpha) signaling pathway (AID 651778); conditions: PathHunter PPARalpha complementation, chemiluminescence, 6 h; stronger effect = higher value
# In short: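 Enzyme-fragment complementation assay in which ligand-bound PPARalpha translocates and forms an active enzyme that generates chemiluminescence. Cells were plated overnight, exposed to compound for 6 hr at 37 C, and then given detection reagent for 60 min at room temperature.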
# [24] = qHTS assay for small molecule agonists of the antioxidant response element (ARE) signaling pathway measured by Nrf2-dependant transcriptional activity (AID 720636; active = well fitted curve in the direction sought with a large enough effect in the repeat runs; an effect the other way counts as inactive or inconclusive;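 note: HepG2 cells with an ARE-driven luciferase reporter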)
# In short: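 Cells: ARE-luc HepG2 with Nrf2-responsive luciferase. Medium contained 1% dialyzed FBS. Compound exposure lasted 16 hr at 37 C and 5% CO2, followed by ONE-Glo luciferase detection.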
# [25] = qHTS assay for small molecule agonists of the antioxidant response element (ARE) signaling pathway measured by Nrf2-dependant transcriptional activity - cell viability counter screen (AID 720653; active = well fitted curve in the direction sought with a large enough effect in the repeat runs; an effect the other way counts as inactive or inconclusive); conditions: ARE-bla HepG2 viability, CellTiter-Glo ATP luminescence, 16 h; max response: stronger effect = lower value
# In short: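 ARE-bla HepG2 cells treated with compounds for 16 h at 37C; this counter screen measures viability as intracellular ATP by CellTiter-Glo luminescence after 30 min at room temperature.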
# [26] = qHTS Assay for Identifying Gametocytocidal Compounds (AID 743244);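 note: actives lower the fluorescent signal which means gametocytes are killed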; conditions: P. falciparum 3D7 stage III-V gametocytes, alamarBlue, 72 h; max response: stronger effect = lower value
# In short: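 3D7 gametocytes, stages III–V, 20,000/well; cpd 72 h, 37 °C/5% CO2; + alamarBlue 24 h; fluor. Ex 525/Em 598.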
# [27] = qHTS assay for cell viability of HEK293 cells (AID 743288); conditions: ATP luminescence (CellTiter-Glo), 18 h; max response: stronger effect = lower value; note: nearly all actives have a fitted effect of over 50% in size
# In short: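 Quantitative high-throughput screen: compounds were pinned onto parental HEK293 cells (2,000 per well) after a minimum 5 h settling at 37 C, incubated 18 h at 37 C, and intracellular ATP measured by luciferase luminescence.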
# [28] = qHTS assay for cell viability of the p53RE-bla HCT-116 cell line (AID 743292); note: nearly all actives have a fitted effect of over 55% in size
# In short: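 HCT-116 p53RE-bla cells seeded 4,000/well; 5 h at 37 C; compound (DMSO) added; 16 h at 37 C; CellTiter-Glo added, 30 min RT; luminescence read.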
# [29] = Drug repurposing screens with cells derived from glioblastoma tumor samples (AID 1345199); conditions: GBM patient neurospheres viability, ATP luminescence, 48 h; Potency: tumour line A; series mostly up to 45.9 µM; note: nearly all actives have a fitted effect of over 40% in size
# In short: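 Primary testing used CD133+ neurospheres from four GBM patients, seven concentrations, 48 h exposure and ATP-based viability; confirmation added three slower-growing patient lines.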
# [30] = target: Nuclear receptor subfamily 1 group I member 2 (Rattus norvegicus) (UniProt Q9R1A7); test: qHTS assay for small molecule activators of the rat pregnane X receptor (rPXR) signaling pathway (AID 651751; call rule not given here); conditions: rPXR reporter cells, luciferase (One-Glo), 24 h
# [31] = qHTS assay for small molecule activators of the human pregnane X receptor (PXR) signaling pathway (AID 720659; call rule not given here)
# Glucocorticoid receptor (Homo sapiens), sequence (P04150 whole entry, looked up, the tested form may be a part): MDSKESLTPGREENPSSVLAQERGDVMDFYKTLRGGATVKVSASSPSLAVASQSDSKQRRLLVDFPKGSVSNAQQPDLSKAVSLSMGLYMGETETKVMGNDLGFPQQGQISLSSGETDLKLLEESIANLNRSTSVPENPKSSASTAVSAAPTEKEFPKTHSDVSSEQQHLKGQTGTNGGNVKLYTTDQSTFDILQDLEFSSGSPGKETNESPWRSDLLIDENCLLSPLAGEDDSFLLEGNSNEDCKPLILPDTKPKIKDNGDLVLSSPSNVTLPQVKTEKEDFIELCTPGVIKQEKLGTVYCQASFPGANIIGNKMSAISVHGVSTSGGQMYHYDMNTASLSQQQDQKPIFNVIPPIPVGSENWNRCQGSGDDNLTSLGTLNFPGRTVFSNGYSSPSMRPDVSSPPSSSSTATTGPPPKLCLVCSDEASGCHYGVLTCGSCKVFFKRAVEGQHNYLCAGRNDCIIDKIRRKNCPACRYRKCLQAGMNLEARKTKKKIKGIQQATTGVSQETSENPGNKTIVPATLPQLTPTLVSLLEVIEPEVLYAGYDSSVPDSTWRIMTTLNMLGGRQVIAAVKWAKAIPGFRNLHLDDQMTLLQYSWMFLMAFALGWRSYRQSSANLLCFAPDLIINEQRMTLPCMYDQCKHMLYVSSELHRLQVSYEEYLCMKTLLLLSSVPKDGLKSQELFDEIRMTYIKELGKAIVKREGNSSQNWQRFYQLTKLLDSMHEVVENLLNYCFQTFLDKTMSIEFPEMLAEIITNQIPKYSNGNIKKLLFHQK
# Cytochrome P450 2C9 (Homo sapiens), sequence (P11712 whole entry, looked up): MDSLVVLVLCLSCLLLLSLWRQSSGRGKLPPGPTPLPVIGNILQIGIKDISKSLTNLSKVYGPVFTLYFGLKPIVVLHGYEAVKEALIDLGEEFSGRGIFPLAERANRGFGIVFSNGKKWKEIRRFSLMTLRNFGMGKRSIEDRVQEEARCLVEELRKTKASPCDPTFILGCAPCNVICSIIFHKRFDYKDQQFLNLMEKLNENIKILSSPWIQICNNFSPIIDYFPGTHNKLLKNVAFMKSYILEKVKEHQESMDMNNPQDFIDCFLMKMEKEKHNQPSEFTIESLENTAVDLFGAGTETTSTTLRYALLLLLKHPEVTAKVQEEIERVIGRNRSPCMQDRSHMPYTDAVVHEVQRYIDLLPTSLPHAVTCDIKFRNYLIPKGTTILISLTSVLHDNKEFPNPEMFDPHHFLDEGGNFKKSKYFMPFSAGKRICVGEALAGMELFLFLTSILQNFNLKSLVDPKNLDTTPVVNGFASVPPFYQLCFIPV
# Cytochrome P450 1A2 (Homo sapiens), sequence (P05177 whole entry, looked up): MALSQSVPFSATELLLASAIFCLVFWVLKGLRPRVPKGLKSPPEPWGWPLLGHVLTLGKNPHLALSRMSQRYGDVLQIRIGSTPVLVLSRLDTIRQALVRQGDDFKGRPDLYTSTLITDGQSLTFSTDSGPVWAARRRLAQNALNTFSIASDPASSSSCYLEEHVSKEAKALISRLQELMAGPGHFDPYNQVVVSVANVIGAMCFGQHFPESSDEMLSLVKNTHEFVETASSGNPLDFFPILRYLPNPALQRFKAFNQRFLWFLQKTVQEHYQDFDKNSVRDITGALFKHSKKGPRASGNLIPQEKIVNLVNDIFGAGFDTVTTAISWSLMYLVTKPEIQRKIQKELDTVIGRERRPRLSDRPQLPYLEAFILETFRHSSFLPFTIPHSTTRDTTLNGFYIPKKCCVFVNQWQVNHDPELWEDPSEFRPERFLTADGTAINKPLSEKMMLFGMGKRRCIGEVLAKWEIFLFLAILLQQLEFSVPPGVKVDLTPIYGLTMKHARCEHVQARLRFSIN
# Glutathione peroxidase 1 (Homo sapiens), sequence (P07203 whole entry, looked up): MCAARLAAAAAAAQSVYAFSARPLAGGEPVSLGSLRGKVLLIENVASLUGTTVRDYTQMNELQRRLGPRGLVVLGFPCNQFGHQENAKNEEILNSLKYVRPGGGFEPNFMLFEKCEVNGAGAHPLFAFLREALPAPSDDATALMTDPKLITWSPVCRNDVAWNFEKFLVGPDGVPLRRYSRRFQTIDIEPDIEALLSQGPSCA
# Cytochrome P450 2C19 (Homo sapiens), sequence (P33261 whole entry, looked up): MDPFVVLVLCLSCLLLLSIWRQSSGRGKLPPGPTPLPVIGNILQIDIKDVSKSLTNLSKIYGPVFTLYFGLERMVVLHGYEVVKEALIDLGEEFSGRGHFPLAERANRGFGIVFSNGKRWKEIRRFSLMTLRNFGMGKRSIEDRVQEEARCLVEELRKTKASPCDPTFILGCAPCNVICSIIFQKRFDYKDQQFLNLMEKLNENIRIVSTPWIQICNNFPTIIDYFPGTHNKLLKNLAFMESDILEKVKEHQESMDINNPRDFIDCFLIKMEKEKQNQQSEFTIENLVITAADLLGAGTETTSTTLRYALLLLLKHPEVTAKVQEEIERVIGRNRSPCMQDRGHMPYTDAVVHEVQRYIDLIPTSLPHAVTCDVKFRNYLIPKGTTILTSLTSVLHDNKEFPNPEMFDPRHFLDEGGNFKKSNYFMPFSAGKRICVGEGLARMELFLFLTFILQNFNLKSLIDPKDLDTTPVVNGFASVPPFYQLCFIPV
# Cytochrome P450 3A4 (Homo sapiens), sequence (P08684 whole entry, looked up): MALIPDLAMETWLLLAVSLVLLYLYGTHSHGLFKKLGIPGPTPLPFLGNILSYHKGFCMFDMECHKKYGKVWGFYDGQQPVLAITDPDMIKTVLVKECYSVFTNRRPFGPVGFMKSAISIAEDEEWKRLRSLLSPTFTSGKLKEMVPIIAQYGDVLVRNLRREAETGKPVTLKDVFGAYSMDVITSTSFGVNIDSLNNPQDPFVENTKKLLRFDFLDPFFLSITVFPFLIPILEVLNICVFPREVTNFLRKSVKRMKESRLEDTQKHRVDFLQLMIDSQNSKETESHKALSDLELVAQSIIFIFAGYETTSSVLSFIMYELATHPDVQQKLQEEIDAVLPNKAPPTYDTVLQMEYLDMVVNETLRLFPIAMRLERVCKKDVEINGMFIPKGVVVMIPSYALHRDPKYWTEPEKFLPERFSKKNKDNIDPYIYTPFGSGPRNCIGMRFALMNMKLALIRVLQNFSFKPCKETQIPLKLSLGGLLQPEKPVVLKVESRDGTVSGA
# Nuclear receptor subfamily 1 group I member 2 (Rattus norvegicus), sequence (Q9R1A7 whole entry, looked up): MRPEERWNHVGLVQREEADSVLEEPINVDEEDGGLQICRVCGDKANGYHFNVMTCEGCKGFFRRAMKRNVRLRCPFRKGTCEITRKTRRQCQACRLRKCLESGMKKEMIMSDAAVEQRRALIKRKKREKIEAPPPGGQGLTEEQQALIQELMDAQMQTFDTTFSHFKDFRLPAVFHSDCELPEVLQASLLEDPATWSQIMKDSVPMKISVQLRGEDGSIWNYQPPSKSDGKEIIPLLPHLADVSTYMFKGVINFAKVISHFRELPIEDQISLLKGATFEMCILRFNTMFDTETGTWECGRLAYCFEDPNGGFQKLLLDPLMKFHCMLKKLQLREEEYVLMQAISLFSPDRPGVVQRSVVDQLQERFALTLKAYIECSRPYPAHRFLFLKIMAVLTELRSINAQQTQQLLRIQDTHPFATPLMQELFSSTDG
# DNA dC->dU-editing enzyme APOBEC-3G (Homo sapiens), sequence (Q9HC16 whole entry, looked up): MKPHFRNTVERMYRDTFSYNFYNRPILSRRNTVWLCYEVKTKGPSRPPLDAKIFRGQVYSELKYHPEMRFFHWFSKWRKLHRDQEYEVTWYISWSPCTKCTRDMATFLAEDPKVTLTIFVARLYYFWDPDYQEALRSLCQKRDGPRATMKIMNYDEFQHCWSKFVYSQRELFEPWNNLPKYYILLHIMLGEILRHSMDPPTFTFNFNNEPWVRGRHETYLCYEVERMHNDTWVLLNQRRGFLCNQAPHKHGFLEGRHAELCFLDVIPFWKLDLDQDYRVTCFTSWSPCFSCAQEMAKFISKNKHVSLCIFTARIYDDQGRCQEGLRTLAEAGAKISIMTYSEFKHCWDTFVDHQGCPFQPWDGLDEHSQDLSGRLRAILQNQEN
# 3',5'-cyclic-AMP phosphodiesterase 4B (Homo sapiens), sequence (Q07343 whole entry, looked up): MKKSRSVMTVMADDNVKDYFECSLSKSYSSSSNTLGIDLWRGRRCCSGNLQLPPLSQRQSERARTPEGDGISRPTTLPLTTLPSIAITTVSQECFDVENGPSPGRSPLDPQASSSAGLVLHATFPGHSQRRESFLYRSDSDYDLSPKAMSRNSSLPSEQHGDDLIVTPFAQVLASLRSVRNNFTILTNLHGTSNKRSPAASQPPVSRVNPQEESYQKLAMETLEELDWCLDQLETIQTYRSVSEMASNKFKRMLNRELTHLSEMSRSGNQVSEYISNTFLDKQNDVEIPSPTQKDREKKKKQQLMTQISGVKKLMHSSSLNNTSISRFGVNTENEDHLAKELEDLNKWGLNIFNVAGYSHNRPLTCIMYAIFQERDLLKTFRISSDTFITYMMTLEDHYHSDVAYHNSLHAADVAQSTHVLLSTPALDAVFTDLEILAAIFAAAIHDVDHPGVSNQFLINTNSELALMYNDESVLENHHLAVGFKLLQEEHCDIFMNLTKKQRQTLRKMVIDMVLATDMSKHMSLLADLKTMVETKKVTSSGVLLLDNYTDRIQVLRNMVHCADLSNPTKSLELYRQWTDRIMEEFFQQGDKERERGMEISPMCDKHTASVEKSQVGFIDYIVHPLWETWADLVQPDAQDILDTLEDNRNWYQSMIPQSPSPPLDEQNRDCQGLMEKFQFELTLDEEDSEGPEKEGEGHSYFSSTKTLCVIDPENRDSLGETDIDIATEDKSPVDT
# Peroxisome proliferator-activated receptor alpha (Homo sapiens), sequence (Q07869 whole entry, looked up, the tested form may be a part): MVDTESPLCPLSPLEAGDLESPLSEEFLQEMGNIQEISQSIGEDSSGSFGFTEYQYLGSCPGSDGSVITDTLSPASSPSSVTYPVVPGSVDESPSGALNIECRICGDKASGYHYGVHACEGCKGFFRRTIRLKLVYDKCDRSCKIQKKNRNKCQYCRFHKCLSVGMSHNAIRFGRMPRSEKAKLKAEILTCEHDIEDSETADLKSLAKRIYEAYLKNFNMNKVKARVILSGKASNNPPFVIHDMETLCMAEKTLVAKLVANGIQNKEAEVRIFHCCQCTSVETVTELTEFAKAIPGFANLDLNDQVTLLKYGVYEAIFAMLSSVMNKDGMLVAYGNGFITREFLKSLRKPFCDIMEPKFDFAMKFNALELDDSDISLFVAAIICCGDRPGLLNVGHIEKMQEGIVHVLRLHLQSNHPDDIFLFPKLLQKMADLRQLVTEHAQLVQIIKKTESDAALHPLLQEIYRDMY
smiles,measurement,setting,value
COc1ccn(C)c(=O)c1C#N,outcome,[1],inactive
same,Potency,[2],inactive
same,"activity change, negative = inhibition",[3],6.67% (inactive)
same,outcome,[4],inactive
same,Potency,[5],> 20.6 µM (inactive) and > 46 µM (inactive)
same,Potency,[6],> 20.6 µM (inactive) and > 46 µM (inactive)
same,outcome,[7],inactive
same,Potency,[8],inactive
same,Potency,[9],inactive
same,Potency,[10],inactive
same,Potency,[11],inactive
same,Potency,[12],inactive
same,"activity change, negative = inhibition",[13]; at 25.7 µM (top of the series),-0.52% (inactive)
same,"activity change, negative = inhibition",[13]; at 57.5 µM (top of the series),1.07% (inactive)
same,max response,[13]; measured here: cell count channel max response,4.19% and -22.1%
same,max response,[13]; measured here: lipid channel max response,5.59% and -19.6%
same,Potency,[14],inactive
same,Potency,[15],inactive
same,Potency,[16],inactive
same,Potency,[17],inactive
same,Potency,[18],inactive
same,Potency,[19],inactive
same,Potency,[20],inactive
C[C@]12CC[C@H]3[C@@H](CCC4=CC(=O)CC[C@@]43C)[C@@H]1CC[C@H]2O,activation,[21],0.0688% (inactive)
same,activation,[22],-2.33% (inactive)
same,max response,[23],-2.25% (inactive)
same,Potency,[24],inactive
same,max response,[25],1.08% (inactive)
same,max response,[26],-4.18% (inactive)
same,max response,[27],-7.89% (inactive)
same,outcome,[28],inactive
same,Potency,[17],2590 nM (active)
same,Potency,[29],inactive
same,max response,[30],3.9% (inactive)
same,outcome,[31],inactive
